# Screening data deposited in PubChem by Johns Hopkins Ion Channel Center.
# KCNQ2 pot = potentiators of rat KCNQ2 potassium channel; Potassium voltage-gated channel subfamily KQT member 2 (Rattus norvegicus), O88943; CHO-K1 KCNQ2, FluxOR thallium flux fluorescence; active compounds read high; B-score at 10 µM; 310,000 tested, 0.54% active;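 active = fluorescence ratio B-score at least 3 SD of library B-scores, with initial fluorescence B-score within 3 of them, cut at about 5.3 in these data; same plate scores as AID 2156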;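 note: B-score of peak minus minimum over baseline fluorescence ratio after K+ and Tl+ stimulus; positive B-score means potentiation of KCNQ2 with more thallium influx and brighter signal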
# KCNQ2 block = rat KCNQ2 potassium channel inhibitors, primary screen, cell-based, CHO-K1, FluxOR thallium flux, B-score | Potassium voltage-gated channel subfamily KQT member 2 (Rattus norvegicus), O88943 | 20 min; active compounds read low | B-score at 10 µM | 310,000 tested, 1.1% active | AID 2156, 2009;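 active = fluorescence ratio B-score at most minus 3 library SDs, with starting brightness B-score within 2 library SDs, cut at about -5.5 in these data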
# Kir21 confirm = mouse Kir2.1 channel blockers, retest, confirmation, cell-based, FluxOR thallium flux, duplicate | shares compounds with KCNQ2 pot | Kir2.1-expressing cells, FluxOR thallium flux fluorescence; active compounds read low | Tl flux remaining, % of negative control (active compounds read low), % at 10 µM | 2,300 tested, 41% active;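 active = Primary-screen hit whose thallium flux fell at least 3 control SD below untreated wells in both duplicates, with normal baseline fluorescence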;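 note: 0% = blank wells without stimulus and 100% = stimulated no-compound controls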
# Target sequence (P35561 whole entry, looked up): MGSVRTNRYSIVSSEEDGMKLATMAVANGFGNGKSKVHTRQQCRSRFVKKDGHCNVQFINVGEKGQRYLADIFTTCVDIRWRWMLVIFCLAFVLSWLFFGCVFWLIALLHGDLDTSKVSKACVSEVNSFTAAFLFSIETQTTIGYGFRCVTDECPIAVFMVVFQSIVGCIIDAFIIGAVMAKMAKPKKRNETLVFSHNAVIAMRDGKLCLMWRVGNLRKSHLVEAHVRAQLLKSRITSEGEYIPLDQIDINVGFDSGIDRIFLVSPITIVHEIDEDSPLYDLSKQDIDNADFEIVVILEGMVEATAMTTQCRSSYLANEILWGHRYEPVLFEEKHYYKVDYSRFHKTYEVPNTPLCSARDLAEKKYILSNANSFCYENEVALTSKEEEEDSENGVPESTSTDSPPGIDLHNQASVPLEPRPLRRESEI
# HEK293 Tl flux = alters thallium flux in parental HEK293 cells, Kir2.1 counter-screen; shares compounds with KCNQ2 pot; FluxOR thallium flux fluorescence; 0% = unstimulated blank wells; FluxOR signal as % of negative control (100 = no effect), % at 10 µM; 2,300 tested, 19% active;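 active = dye signal at least 3 control SD above or below untreated wells in both duplicates, raw fluorescence within 3, either direction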;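 note: percent is based on the flux ratio of peak minus minimum fluorescence over baseline F0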
# CHO-K1 ctr = nonspecific thallium flux increase in parental CHO-K1, confirmation, counter-screen for KCNQ2 potentiator project, cell-based, FluxOR thallium flux, duplicate | shares compounds with KCNQ2 pot | AID 2282, 2010 | 1,200 tested, 43% active | activity increase over 3SD of controls, % at 10 µM | parental CHO-K1 cells, FluxOR thallium flux fluorescence; zero = vehicle mean+3SD, 100% = vehicle-minus-blank window;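 active = signal rise of at least 3 SD above the untreated control mean, in both duplicate wells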;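 note: counter screen of KCNQ2 potentiator hits so any rise reflects channel-independent effects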
# KCNQ1 pot spec = human KCNQ1 channel potentiation off-target, confirmation, selectivity assay for KCNQ2 potentiator project, cell-based, CHO, FluxOR thallium flux. CHO KCNQ1 stable, FluxOR thallium flux fluorescence; beyond 3SD, as % of vehicle-control signal. AID 2283, 2010. 1,200 tested, 28% active. activation over 3SD threshold, % at 10 µM. shares compounds with KCNQ2 pot;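 active = fluorescence ratio rise of at least 3 SD of vehicle wells above their mean, in both replicate wells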;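 note: 0% = vehicle mean plus 3 SD and 100% = vehicle minus unstimulated blank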
# KCNQ2 pot conf = rat KCNQ2 channel potentiators, confirmation, cell-based, CHO, FluxOR thallium flux, duplicate. shares compounds with KCNQ2 pot. CHO-KCNQ2 cells, FluxOR thallium flux fluorescence. potentiation, less the hit threshold, % at 10 µM. 1,200 tested, 68% active;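 active = fluorescence ratio rising 3 SD or more over the vehicle control mean in both replicates, plus primary screen hit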;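 note: peak minus minimum thallium fluorescence divided by baseline after K/Tl stimulus; 0% = vehicle mean plus 3 SD and 100% = vehicle minus unstimulated blank difference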
# Kir2-1 sel = mouse Kir2.1 channel activation off-target, confirmation, selectivity assay for KCNQ2 potentiator project, cell-based, HEK293, FluxOR thallium flux. shares compounds with KCNQ2 pot. HEK293 Kir2.1, FluxOR thallium flux fluorescence. activity over 3SD threshold, % at 10 µM. 1,200 tested, 2% active;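 active = fluorescence ratio rise of at least 3 SD above the vehicle-control mean, seen in both replicates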;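 note: 0% = vehicle mean plus 3 SD and 100% = vehicle minus no-stimulus blank window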
# KCNQ2 W236L pot = potentiators of retigabine-insensitive KCNQ2 W236L, mechanism study for KCNQ2 potentiator project, cell-based, rat KCNQ2 W236L, CHO, automated patch clamp; shares compounds with KCNQ2 pot; automated patch clamp current; current increase over 3SD of negative controls (%), active compounds read high, % at 25 µM; 940 tested, 10% active;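 active = current increase at least 3 SD of the untreated controls above them in both duplicate recordings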
# * hit, by the source's call; i = inactive; . = not tested or not shown. Hits are enriched below; roughly 1.6% of the tested compounds scored in any of these assays.
SMILES,KCNQ2 pot,KCNQ2 block,Kir21 confirm,HEK293 Tl flux,others
CC1CC1C(=O)NCCc1ccc(Cl)cc1 (configuration not stated),0.51,i,.,.,
C/C(=C/CCC(C)[C@H]1CC[C@@]2(C)C3=C(CC[C@]12C)[C@@]1(C)CCC(=O)C(C)(C)[C@@H]1CC3)C(=O)O (some centres not stated),21.4*,i,i,i,CHO-K1 ctr=1.4*;KCNQ1 pot spec=-11.0;KCNQ2 pot conf=-26.1;Kir2-1 sel=-33.0
CC(C)CN(Cc1c(O)ccc2ccccc12)CC(C)C,6.48*,i,i,i,CHO-K1 ctr=-13.3;KCNQ1 pot spec=-12.2;KCNQ2 pot conf=-29.1;Kir2-1 sel=-41.2
CN(C)Cc1c(O)ccc2ccccc12,.,i,.,.,
Cc1ccc(C(=O)NCC(=O)NCCc2ccc(S(N)(=O)=O)cc2)s1,.,i,.,.,
Cc1c(C)n(C(=O)CN2CCC(C(N)=O)CC2)c2ccccc12,.,i,.,.,
COCCn1c(CN2CCN(C(c3ccccc3)c3ccccc3)CC2)nc2c1c(=O)n(C)c(=O)n2C,5.9*,i,i,i,CHO-K1 ctr=-2.8;KCNQ1 pot spec=-16.7;KCNQ2 pot conf=-16.6;Kir2-1 sel=-23.6
COc1ccc(S(=O)(=O)N2CCc3cc4c(cc3C2C)OCCCO4)cc1 (configuration not stated),.,i,.,.,
COc1ccc(-c2c[n+](CC(=O)OC3CC(C)CCC3C(C)C)c3n2CCC3)cc1 (configuration not stated),0.47,i,.,.,
CC1Cc2cc(/C=C3/SC(=S)NC3=O)ccc2O1 (configuration not stated),10.2*,i,i,145.0%*,CHO-K1 ctr=-13.1;KCNQ1 pot spec=-14.1;KCNQ2 pot conf=7.8*;Kir2-1 sel=-31.4;KCNQ2 W236L pot=4.5%*
Cc1ccc(CCNS(=O)(=O)c2cc3c(cc2Cl)NC(=O)CO3)cc1,.,i,.,.,
CC1CCN(C(=O)CCNS(=O)(=O)c2ccccc2)CC1,0.15,i,.,.,
CCc1ccc(OCC(=O)NC2CCCCC2)c(Br)c1,23.2*,i,i,i,CHO-K1 ctr=138.3*;KCNQ1 pot spec=-15.6;KCNQ2 pot conf=72.2*;Kir2-1 sel=-43.7;KCNQ2 W236L pot=i
CCN(CC)C(=O)C[n+]1cccc(C(N)=O)c1,0.64,i,.,.,
COc1cc(-c2nnc(SCC(=O)N(C)C3CCS(=O)(=O)C3)o2)cc(OC)c1OC (configuration not stated),0.37,i,.,.,
CSc1ccc(S(=O)(=O)Nc2ccc(S(=O)(=O)Nc3ccc(C)cc3)cc2)cc1,.,i,.,.,
CN(CCc1ccccn1)C(=O)CCC1CCCN(C(=O)NC2CCCCC2)C1 (configuration not stated),0.04,i,.,.,
O=C(NC1CCN(Cc2ccccc2)CC1)c1ccccc1OCc1ccccc1Cl,.,i,73.0%*,i,
O=C(NNC(=S)NC(=O)c1ccc(Br)cc1)c1cccc([N+](=O)[O-])c1,7.62*,i,i,i,CHO-K1 ctr=-5.0;KCNQ1 pot spec=-14.6;KCNQ2 pot conf=-34.7;Kir2-1 sel=-37.5
CCC1(C)Cc2c(sc3nc(SC)[nH]c(=S)c23)CO1 (configuration not stated),15.5*,i,i,456.5%*,CHO-K1 ctr=-15.9;KCNQ1 pot spec=32.0*;KCNQ2 pot conf=81.9*;Kir2-1 sel=0.1*;KCNQ2 W236L pot=i
Cn1c(=S)[nH]c2sc3c(c2c1=O)CCC(C(C)(C)C)C3 (configuration not stated),18.5*,i,i,467.0%*,CHO-K1 ctr=-1.4;KCNQ1 pot spec=-11.4;KCNQ2 pot conf=85.3*;Kir2-1 sel=1.4*;KCNQ2 W236L pot=i
Clc1ccc(OCCCNCc2ccccc2)c2ccccc12,-7.61,-7.61*,13.5%*,73.5%*,
Cc1c(Cl)cccc1NC(=O)C(=O)NNC(=O)c1ccccc1F,22.5*,i,i,425.5%*,CHO-K1 ctr=-6.1;KCNQ1 pot spec=-10.6;KCNQ2 pot conf=73.1*;Kir2-1 sel=-7.0;KCNQ2 W236L pot=i
COc1cc(NS(=O)(=O)c2ccc(NC(=O)c3cccnc3)cc2)ncn1,0.07,i,.,.,
CCCCN(CCCNC(=O)C1CCN(S(=O)(=O)CC)CC1)c1ccccc1,.,i,.,.,
SMILES,KCNQ2 pot,KCNQ2 block,Kir21 confirm,HEK293 Tl flux,others
CCC(C)c1ccc(NC(=O)c2ccco2)cc1 (configuration not stated),11.8*,i,i,i,CHO-K1 ctr=25.7*;KCNQ1 pot spec=-10.0;KCNQ2 pot conf=37.7*;Kir2-1 sel=-12.2;KCNQ2 W236L pot=i
Oc1c(Br)cc(Br)cc1C=Nc1cccc2ncccc12,13.8*,i,i,i,CHO-K1 ctr=-16.6;KCNQ1 pot spec=-17.7;KCNQ2 pot conf=-10.1;Kir2-1 sel=-22.9;KCNQ2 W236L pot=i
Cc1cc(NCCOCCO)n2ncc(-c3ccc(Cl)cc3)c2n1,6.16*,i,i,i,CHO-K1 ctr=2.2*;KCNQ1 pot spec=-11.4;KCNQ2 pot conf=4.4*;Kir2-1 sel=-44.2;KCNQ2 W236L pot=i
CCCNC(=O)NNC(=O)c1ccc(F)cc1,.,i,.,.,
C[C@@H]1CC=C[C@H]2[C@H]1C(=O)N(Cc1ccccc1)[C@H]2c1ccc2ccccc2c1,.,i,.,.,
CCn1c(=O)c([N+](=O)[O-])c(NCCN(C)C)c2ccccc21,.,i,.,.,
COc1ccc(C(=O)NCCCNC(=O)c2cccnc2)cc1Br,0.33,i,.,.,
Cc1cc(C)c2nc(-c3ccccn3)cc(C(=O)N3CCCC3)c2c1,.,i,.,.,
O=C(CSc1ncn[nH]1)Nc1ccc(Cl)c(S(=O)(=O)N2CCOCC2)c1,1.53,i,.,.,
CSCc1ccc(C(=O)N2CCCC(Nc3ccc(F)cc3)C2)o1 (configuration not stated),.,i,50.5%*,i,
COc1ccc(CNC(=O)CN(c2ccc(C)cc2)S(=O)(=O)c2c(C)nn(C)c2C)cc1,.,i,.,.,
OCc1cccnc1,0.63,i,.,.,
CCOc1ccc2ccccc2c1/C=N/NC(=O)CNC(=O)Cc1ccccc1,.,i,.,.,
CCOC(=O)c1cc(-c2ccccc2)nc2ccc(C)cc12,.,i,.,.,
CCOCCCNS(=O)(=O)c1ccc(NC(=O)N2c3ccccc3Sc3ccccc32)cc1,.,i,.,.,
